Data from PubChem BioAssay (EPA / NIEHS).
Calls of active or inactive are those of the source. How the source made its calls: active means hit-call score of the fitted dose curve at least 0.9, where 1 is the maximum; inconclusive means response in the unintended direction; inactive means score below 0.9.

target: Estrogen receptor (Homo sapiens) (UniProt P03372); assay: OT_ERa_GFPERaERE_0120: Odyssey Thera (OT) 2-hour HeLa Transcription Induction Assay for Estrogen Receptor (AID 2283382)
Method: OT_ERa_GFPERaERE_0120 is a cell-based, single-readout assay that uses HeLa, a human cervix cell line, with measurements taken at 2 hours after chemical dosing in a 384-well plate.OT_ERa_GFPERaERE_0120 is one of one assay component(s) measured or calculated from the OT_ERa_GFPERaERE_0120 assay. It is designed to make measurements of fluorescent protein induction, a form of inducible reporter, as detected with optical microscopy: fluorescence microscopy signals by Microscopy technology.Data from the assay component OT_ERa_GFPERaERE_0120 was analyzed into 1 assay endpoint. This assay endpoint, OT_ERa_EREGFP_0120, was analyzed in the positive analysis fitting direction relative to DMSO as the negative control and baseline of activity. Using a type of inducible reporter, measures of receptor for gain-of-signal activity can be used to understand the reporter gene at the pathway-level as they relate to the gene ESR1. Furthermore, this assay endpoint can be referred to as a primary readout, because the performed assay has only produced 1 assay endpoint. To generalize the intended target to other relatable targets, this assay endpoint is annotated to the nuclear receptor intended target family, where the subfamily is steroidal.
All assay endpoints are quantified using high content image analysis algorithms.

Chain of Estrogen receptor (Homo sapiens) (P03372 whole entry, looked up): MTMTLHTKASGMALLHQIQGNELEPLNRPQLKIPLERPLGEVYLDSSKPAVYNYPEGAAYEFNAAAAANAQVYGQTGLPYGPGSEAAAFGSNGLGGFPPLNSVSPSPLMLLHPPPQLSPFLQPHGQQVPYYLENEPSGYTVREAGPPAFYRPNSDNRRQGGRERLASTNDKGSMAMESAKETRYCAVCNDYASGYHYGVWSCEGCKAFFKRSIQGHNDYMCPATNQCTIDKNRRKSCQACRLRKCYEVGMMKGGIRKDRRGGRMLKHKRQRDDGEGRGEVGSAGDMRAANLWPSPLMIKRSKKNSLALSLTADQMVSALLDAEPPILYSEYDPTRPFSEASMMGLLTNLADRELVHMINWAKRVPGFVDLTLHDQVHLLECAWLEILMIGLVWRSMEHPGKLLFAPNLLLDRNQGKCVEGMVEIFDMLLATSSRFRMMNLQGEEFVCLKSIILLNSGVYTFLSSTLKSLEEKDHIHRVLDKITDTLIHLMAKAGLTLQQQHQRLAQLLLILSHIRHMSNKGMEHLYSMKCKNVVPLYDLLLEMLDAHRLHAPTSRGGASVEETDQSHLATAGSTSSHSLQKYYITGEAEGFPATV

SMILES | outcome | AC50
Clc1ccc(COC(Cn2ccnc2)c2ccc(Cl)cc2Cl)cc1 (stereo not given) | inactive | –
CCC1(c2ccc(N)cc2)CCC(=O)NC1=O (stereo not given) | inactive | –
CCC(C)(C)c1ccc(O)c(C(C)(C)CC)c1 | inactive | –
Cl/C=C/Cl | inactive | –
C=C(C)C(=O)[O][Sn]([CH2]CCC)([CH2]CCC)[CH2]CCC | – | 0.772 µM (active)
O=C(Nc1ccc2[nH]ccc2c1)c1cc2cc(F)ccc2n1Cc1cccc(F)c1 | inactive | –
CCN1CCC2(CC1)COc1cc3c(cc12)N(C(=O)c1ccc(-c2ccc(-c4nnc(C)o4)cc2C)cc1)CC3 | inactive | –
CC(C)(c1ccc(OCC2CO2)cc1)c1ccc(OCC2CO2)cc1 (stereo not given) | inactive | –
CC(=O)C=C(C)C | – | 22.9 µM (active)
C=CC(=O)OCCCCCC(C)C | inactive | –
CCOC(=O)Nc1cccc(OC(=O)Nc2ccccc2)c1 | inactive | –
Cc1ccc(N)cc1Cl | – | 0.789 µM (active)
NNC(=S)NN | inactive | –
Clc1ccc(C2(Cn3cncn3)CC(Br)CO2)c(Cl)c1 (stereo not given) | inactive | –
CC(C)(C)c1cc(O)ccc1O | inactive | –
[O-][Cl+2]([O-])O | inactive | –
COc1cc(OC)nc(NC(=O)NS(=O)(=O)c2ncccc2C(=O)N(C)C)n1 | inactive | –
COc1ccc(C=O)cc1 | inactive | –
Fc1ccc(C2(Cn3cncn3)OC2c2ccccc2Cl)cc1 (stereo not given) | inactive | –
CCCCCCCCSC(=O)Oc1cc(Cl)nnc1-c1ccccc1 | inactive | –

SMILES | outcome | AC50
O=C1CCCN1 | inactive | –
O=[N+]([O-])c1ccc(O)c([N+](=O)[O-])c1 | inactive | –
O=C(Cc1ccccc1)c1ccccc1 | inactive | –
CCOP(=S)(OCC)Oc1nc(Cl)c(Cl)cc1Cl | inactive | –
CC(=O)c1cc(C(C)(C)C)cc2c1CCC2(C)C | inactive | –
CC(C)c1cccc(C(C)C)c1O | inactive | –
CC1(C)Cc2cccc(O)c2O1 | inactive | –
OCC(O)CCl (stereo not given) | inactive | –
COP(=O)(OC)O/C(=C\Cl)c1cc(Cl)c(Cl)cc1Cl | inactive | –
O=C/C=C/c1ccccc1 | inactive | –
CC1(C)CCC(Cc2ccc(Cl)cc2)C1(O)Cn1cncn1 (stereo not given) | inactive | –
CCCCOCCOC(C)=O | inactive | –
C[C@H]1CCCC(=O)CCC/C=C/c2cc(O)cc(O)c2C(=O)O1 | – | 0.0915 µM (active)
OCc1ccco1 | inactive | –
CCOP(=S)(OCC)SCSP(=S)(OCC)OCC | – | 10.9 µM (active)
COP(=S)(OC)Oc1ccc(Sc2ccc(OP(=S)(OC)OC)cc2)cc1 | inactive | –
CNC(=O)O/N=C/C(C)(C)S(C)=O (stereo not given) | inactive | –
CCC[CH2][Sn]([Cl])([Cl])[Cl] | inactive | –
BrCCBr | inactive | –
Clc1nc(Cl)nc(Cl)n1 | inactive | –
